# Measurements published in PubChem BioAssay (NCATS).
# Records with an inconclusive call do not appear. Values without a mark were called inactive. Active and inactive are the calls of the source. Calls follow the shape of the dose curve; as a rule, active = well fitted cell-killing curve with a large enough effect; inconclusive = small, poorly fitted or top-dose-only effect, or effect the other way; inactive = no such curve, though single readings can be large or run the other way. Starred links: 1 amine or outer side, 2 acyl side, 3 side chain; linkers in the order of their positions; H or OH if unused. Positions of bridges follow the written chain, without caps; N, C: chain ends. Non-standard residues stand in square brackets, D forms with d. Residues, ends and D or L forms follow the SMILES beside them. Chains are numbered I, II in the order given. Actinocin(9to1) = Cc1c2oc3c(C)ccc(C(=O)[*:1])c3nc-2c(C(=O)[*:2])c(N)c1=O; NMeV = CN[CH](C(=O)O)C(C)C; Sar = CNCC(=O)O
# Assay: Quantitative High-Throughput drug screen in 47 multiple myeloma cell lines against the NCATS MIPE library collection: PE2_PLB cell viability assay (AID 1919869); also: nearly all actives have a fitted effect of over 35% in size;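 as to viability (% of control): 100% = DMSO-only wells and 0% = cell-free media-only wells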
# Conditions: PE2_PLB myeloma cells viability, ATP luminescence, 48 h; series mostly up to 45.8 µM; viability (% of control): at the top concentration
# Summary of the method: (§1)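 Inhibition of viability over 48 h was scored by ATP content (CellTiter-Glo) in 500-cell wells. Zero and full viability were defined by media-only and DMSO-only wells.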
# Potency is read from the fitted curve at half-maximal effect.
Compound,Potency,viability (% of control)
CC(C)c1cnn2c(NCc3ccccc3)cc(NCCCCCCN)nc12,26400 nM (active),
CC(C=CC(=O)NO)=C[C@@H](C)C(=O)c1ccc(N(C)C)cc1,590 nM (active),
CN1[C@H]2CC(OC(=O)[C@@H](CO)c3ccccc3)C[C@H]1[C@H]1O[C@H]12 (stereo partly drawn),,110% [at 23.2 µM]
CN(C)c1ccc2cc(C(=O)N[C@@H](CCCN=C(N)CCl)C(=O)NCc3ccccc3)ccc2c1,8330 nM (active),
CCC(C(=O)O)C1CCC(C)C(C(C)C(O)C(C)C(=O)C(CC)C2OC3(C=CC(O)[C@@]4(CC[C@](C)(C5CC[C@@](O)(CC)C(C)O5)O4)O3)C(C)CC2C)O1 (stereo partly drawn),2640 nM (active),
COc1cc2c(cc1OC)[C@@H]1C(=O)c3ccc4c(c3O[C@@H]1CO2)C=CC(C)(C)O4,7430 nM (active),

# Assay: Quantitative High-Throughput drug screen in 47 multiple myeloma cell lines against the NCATS MIPE library collection: PCM6_Riken cell viability assay (AID 1919870); also: nearly all actives have a fitted effect of over 30% in size;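 as to viability (% of control): 100% = DMSO-only wells and 0% = media-only wells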
# Conditions: CellTiter-Glo ATP, 48 h; series mostly up to 45.8 µM; viability (% of control): at the top concentration
# Summary of the method: as §1
Compound,Potency,viability (% of control)
CCc1ccc(C(=O)Nc2cc(CN3CCN(C)CC3)cc(C(F)(F)F)c2)cc1C#Cc1cnc2ccnn2c1,3720 nM (active),
CO[C@@H]1[C@@H](O)[C@H](O)[C@@H](n2c3c(Cl)cccc3c3c4c(c5c6cccc(Cl)c6[nH]c5c32)C(=O)NC4=O)O[C@@H]1CO,1480 nM (active),
Cc1cc(O)c2c(c1)C(=O)c1cccc(O)c1C2=O,,106%
C[C@H](NC(=O)C(C#N)=Cc1cccc(Br)n1)c1ccccc1,2090 nM (active),
Cn1cnc(=N)c2[nH]cnc21,235 nM (active),
COc1cccc2c1C(=O)c1c(O)c3c(c(O)c1C2=O)C[C@@](O)(C(=O)CO)C[C@@H]3O[C@H]1C[C@H](N)[C@@H](O)[C@H](C)O1,209 nM (active),
COc1cc(C=CC(=O)CC(=O)C=Cc2ccc(O)c(OC)c2)ccc1O,9590 nM (active),
CCC[C@H]1C[C@H](C(=O)N[C@@H]([C@@H]2O[C@@H](SC)[C@@H](O)[C@@H](O)[C@@H]2O)[C@H](C)Cl)N(C)C1,,120%
C=CC(=O)Nc1ccc2ncnc(Nc3ccc(OCc4cccc(F)c4)c(Cl)c3)c2c1,1660 nM (active),
OCc1ccccc1O[C@@H]1O[C@H](CO)[C@H](O)[C@H](O)[C@H]1O,,132%
Cn1cc(C2=C(c3c4n(c5ccccc35)CCC(CN)C4)C(=O)NC2=O)c2ccccc21 (stereo not drawn),5260 nM (active),
O=C(Nc1cccc(Nc2ncc(Br)c(NCCc3cnc[nH]3)n2)c1)N1CCCC1,3320 nM (active),
C=CCNc1c(O)cc2c(O)c1C[C@@H](C)C[C@H](OC)[C@@H](O)[C@@H](C)C=C(C)[C@H](OC(N)=O)[C@@H](OC)C=CC=C(C)C(=O)N2,833 nM (active),
C[C@@H]1CC[C@@]2(OC1)OC1CC3C4CC=C5CC(O)CCC5(C)C4CCC3(C)C1[C@@H]2C (stereo partly drawn),,110%
CCS(=O)(=O)Nc1ccc2[nH]c(O)c(C(=Nc3ccc(CN4CCCCC4)cc3)c3ccccc3)c2c1,3720 nM (active),
CCN(CC)CCNC(=O)c1c(C)[nH]c(C=C2C(=O)Nc3ccc(F)cc32)c1C,1520 nM (active),

Compound,Potency,viability (% of control)
O=C1NC(=O)[C@@H](c2cn3c4c(cccc24)CCC3)[C@H]1c1c[nH]c2ccccc12,5900 nM (active),
COC1=C2C[C@@H](C)C[C@H](OC)[C@@H](O)[C@@H](C)C=C(C)[C@H](OC(N)=O)[C@@H](OC)C=CC=C(C)C(=O)NC(=CC1=O)C2=O,148 nM (active),
NC(=NCCCCCCN=C(N)N=C(N)Nc1ccc(Cl)cc1)N=C(N)Nc1ccc(Cl)cc1,2640 nM (active),
Nc1nc(N)c2nc(-c3cccc(O)c3)c(-c3cccc(O)c3)nc2n1,2640 nM (active),
CC(C)C[C@H](NC(=O)[C@@H](NC(=O)c1cccc(-c2ccccc2)n1)[C@@H](C)O)B(O)O,23.5 nM (active),
C#C[C@]1(O)CC[C@@H]2[C@@H]3CCC4=CC(=O)CC[C@@H]4[C@H]3CC[C@@]21CC,,83.4%
CC(=O)O[C@@]12CO[C@H]1C[C@H](O)[C@@]1(C)C(=O)[C@H](O)C3=C(C)[C@@H](OC(=O)C(O)[C@@H](NC(=O)OC(C)(C)C)c4ccccc4)C[C@@](O)([C@@H](OC(=O)c4ccccc4)[C@@H]21)C3(C)C (stereo partly drawn),,79.8%
C[C@@]12C(=O)OC(=O)[C@@]1(C)C1CCC2O1,2350 nM (active),
"Cc1c2oc3c(C)ccc(C(=O)NC4C(=O)NC(C(C)C)C(=O)N5CCCC5C(=O)N(C)CC(=O)N(C)C(C(C)C)C(=O)OC4C)c3nc-2c(C(=O)NC2C(=O)NC(C(C)C)C(=O)N3CCCC3C(=O)N(C)CC(=O)N(C)C(C(C)C)C(=O)OC2C)c(N)c1=O (stereo not drawn) (I: TVP[Sar][NMeV] / II: TVP[Sar][NMeV]; ester I:1-I:C, II:1-II:C; linker I:N-II:N via Actinocin(9to1); configuration not given here)",,5.35%
CC(C)c1cnn2c(NCc3ccccc3)cc(NCCCCCCN)nc12,13200 nM (active),
CN1[C@H]2CC(OC(=O)[C@@H](CO)c3ccccc3)C[C@H]1[C@H]1O[C@H]12 (stereo partly drawn),,113% [at 23.2 µM]
c1ccc(CNc2nc(NCc3ccccc3)c3ccccc3n2)cc1,8330 nM (active),
CN(C)c1ccc2cc(C(=O)N[C@@H](CCCN=C(N)CCl)C(=O)NCc3ccccc3)ccc2c1,4180 nM (active),
COc1cccc2c1C(=O)c1c(O)c3c(c(O)c1C2=O)C[C@@](O)(C(=O)CO)C[C@H]3O[C@H]1C[C@H](N)[C@H](O)[C@H](C)O1,105 nM (active),
CCC(C(=O)O)C1CCC(C)C(C(C)C(O)C(C)C(=O)C(CC)C2OC3(C=CC(O)[C@@]4(CC[C@](C)(C5CC[C@@](O)(CC)C(C)O5)O4)O3)C(C)CC2C)O1 (stereo partly drawn),4690 nM (active),
CCC(C=C[C@@H]1OC(=O)C=C[C@H]1C)=C[C@H](C)CC=CC(C)=C[C@@H](C)C(=O)[C@@H](C)[C@H](O)[C@@H](C)CC(C)=CC(=O)O,9.8 nM (active),
